# B2AR ag = activates human beta-2 adrenergic receptor causing internalization; P07550; Am2.2-beta2AR cells, FAP receptor internalization, flow cytometry; response, % (test concentration not listed); 0.43% of 340,000 active; AID 504454;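 active = response above a set limit, near 3 SD of response in nonfluorescent compounds, cut at about 42% in these data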
# Target sequence (P07550 whole entry, looked up): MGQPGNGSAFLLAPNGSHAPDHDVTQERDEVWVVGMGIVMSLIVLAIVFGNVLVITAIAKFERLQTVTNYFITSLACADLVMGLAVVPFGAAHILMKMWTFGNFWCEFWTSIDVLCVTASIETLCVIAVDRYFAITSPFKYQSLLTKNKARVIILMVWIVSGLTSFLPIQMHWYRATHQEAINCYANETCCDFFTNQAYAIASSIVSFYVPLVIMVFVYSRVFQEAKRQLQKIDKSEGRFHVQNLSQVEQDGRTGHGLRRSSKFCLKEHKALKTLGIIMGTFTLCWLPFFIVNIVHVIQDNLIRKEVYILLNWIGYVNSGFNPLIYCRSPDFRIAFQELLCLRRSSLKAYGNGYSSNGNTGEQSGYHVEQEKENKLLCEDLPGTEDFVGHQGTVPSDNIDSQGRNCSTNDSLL
# tim23-1 inh = growth inhibitors of tim23-1 mutant yeast; S. cerevisiae tim23-1 growth, BacTiter-Glo luminescence, 24 h; 1.3% of 330,000 active; inhibition, % at 20 µM; AID 463212;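 active = growth inhibition of the mutant yeast at or above 50%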;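 note: temperature-sensitive mutant grown at 25 °C; plate controls were DMSO-treated mutant yeast for no effect and medium wells lacking yeast for full effect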
# tim10-1 inh = growth inhibitors of tim10-1 mutant yeast | 2.2% of 330,000 active | AID 463190 | S. cerevisiae tim10-1 ts strain growth, BacTiter-Glo, 24 h | inhibition, % at 20 µM;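 active = inhibition of at least 40%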;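 note: mutant grown at 25 °C; 0% = DMSO wells with yeast and 100% = wells holding no yeast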
# PfHsp90 yeast 2 = growth inhibition of yeast expressing Plasmodium Hsp90. S. cerevisiae expressing PfHsp90, BacTiter-Glo ATP, 48 h; yeast lacking PDR1 and PDR3 efflux regulators. inhibition, % at 9.4 µM. 0.32% of 310,000 active. AID 504621;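 active = every replicate shows inhibition above about 80%, whatever the replicate mean, limit read from the data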;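 note: 0% = DMSO neutral controls and 100% = 20 µM radicicol positive controls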
# TIM10 inh = TIM10 yeast growth inhibition; S. cerevisiae TIM10 strain growth, BacTiter-Glo luminescence, 24 h; inhibition, % at 10 µM; 1.4% of 330,000 active; AID 463195;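 active = inhibition of 40% or more at the single tested concentration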;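 note: wild-type TIM10 isogenic control strain grown at permissive 25 °C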
# TIM10 conf = confirmation of TIM10 yeast growth inhibitors. shares compounds with TIM10 inh. S. cerevisiae tim10 strain growth, BacTiter-Glo luminescence, 24 h. inhibition, % at 10 µM. 63% of 4,600 active. AID 463215;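 active = inhibition of yeast growth at or above a set limit in either of two replicates at 10 µM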;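 note: this counterscreen used the strain with wild-type TIM10; 0% = yeast with DMSO and 100% = medium wells lacking yeast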
# The depositor's hits bear a star; nt = not tested or not shown; ! = not confirmed by another sample. Rows were chosen to be rich in hits. Some 3.8% of all compounds tested hit in one or more screens of this group.
SMILES,B2AR ag,tim23-1 inh,tim10-1 inh,PfHsp90 yeast 2,TIM10 inh,TIM10 conf
Cc1ccc(N=C/C(C(=O)C(F)(F)F)=C(\O)c2ccco2)cc1Cl,-6,44,19,-64,22,nt
O=C(c1cn(-c2ccccc2)nc1-c1ccc(Br)cc1)N1CCOCC1,-18,45,37,19,50*,-10
COc1ccccc1-c1nnc(SCC(=O)Nc2ccc(Cl)cc2Cl)o1,19,20,35,nt,13,nt
CSC1=NCCN1C(=O)Cc1ccc(F)cc1,14,-13,-8,-6,-2,nt
CC1(OC(=O)c2ccco2)C(=O)C=C2C=C(c3ccsc3)OC=C2C1=O (centres undefined),nt,6,4,nt,7,nt
CCOC(=O)C1CCN(C(=O)c2sc3ncnc(N4CCC(C)CC4)c3c2C)CC1,7,28,35,22,41*,16
CCN(CC)S(=O)(=O)c1ccc(NC(=O)COC(=O)CNC(=O)C2CCCCC2)cc1,2,9,-2,12,-5,nt
COc1ccc(NC(=O)/C(C#N)=C/c2ccc(Sc3nncn3C)c([N+](=O)[O-])c2)cc1,17,47,30,-5,54*,29
COc1ccc(C(=O)c2coc(-c3ccccc3C(=O)O)c2C(=O)O)cc1,10,-6,5,-15,-7,nt
CS(=O)(=O)c1sc(C#N)c2c1C(=O)CC(c1ccccc1)C2 (centres undefined),106*,-12,21,-59,42*,42*
COc1ccc2nc(SC(C)C(=O)NCC(=O)Nc3ccc(F)c(F)c3F)[nH]c2c1 (centres undefined),-8,7,-1,-6,-8,nt
O=C(Nc1c(F)cccc1F)c1cnc(N2CCN(c3ccccn3)CC2)c2ccccc12,-15,31,35,-13,43*,38*
CN1C(=O)/C(=C/c2ccc(C(=O)Nc3ccc(O)cc3C(=O)O)cc2)SC1=S,-4,24,19,-4,27,nt
COc1ccc2cc3[n+](cc2c1OC)CCc1cc2c(cc1-3)OCO2,0,12,39,-3,51*!,30
Cc1ccc(/C=C/C2=NN(Cc3ccc(Cl)c(Cl)c3)C(=O)CC2)cc1,5,-1,13,nt,-17,nt
COC(=O)CSc1nc(-c2ccccc2)c2c(c1C#N)CCCC2,0,23,30,-25,41*,27
CCn1c(-c2cc(-c3ccc(C)cc3)nc3ccccc23)n[nH]c1=S,-2,49,33,-26,42*,41*
COc1ccccc1/C=C/C(=O)NC(=S)NCC1CCCO1 (centres undefined),-2,21,34,-5,42*,35*
O=C1C(Nc2cccc(O)c2)=C(N2CCCCC2)C(=O)c2ccccc21,-8,17,11,-20,46*,40*
N/C(=N/O)c1nc(N2CCCC2)nc(N(c2ccccc2)c2ccccc2)n1,0,48,33,21,53*,36*
N=c1oc2ccc3ccccc3c2cc1C(N)=S,13,42,20,14,42*,39*
CCCn1c2c(c(O)c(C(=O)Nc3ncccc3C)c1=O)CCCC2,-22,49,25,0,45*,8
O=C(Nc1ccc2c(c1)CCC2)c1cc2ccccc2o1,1,44,20,15,56*,-18
COC(=O)c1ccc(NC(=O)CSc2nncn2-c2ccccn2)cc1,-3,3,-1,11,12,nt
COc1ccc(/C=c2\sc3nc(-c4ccccc4OC)nn3c2=O)c(OC)c1,1,0,18,-36,-20,nt
SMILES,B2AR ag,tim23-1 inh,tim10-1 inh,PfHsp90 yeast 2,TIM10 inh,TIM10 conf
CCN(CC(=O)Nc1ccc2c(c1)OCCO2)C(=O)/C=C/c1cccc(C(F)(F)F)c1,-5,32,8,-1,0,nt
CCNC(=O)CSc1nnc(-c2ccccc2Br)n1-c1cccc(C(F)(F)F)c1,-8,-2,23,16,47*,6
Cc1ccccc1SCC(=O)OCC(=O)N(C)c1c(N)n(Cc2ccccc2)c(=O)[nH]c1=O,-13,-2,11,-7,-8,nt
O=C(Nc1cccc(O)c1)c1ccccc1,0,26,16,7,40*,-10
N/C(=N\OC(=O)COc1ccc2ccccc2c1Br)c1cccnc1,nt,13,-3,nt,8,nt
CCOC(=O)N1CCC(N2Cc3cccc(C(=O)Nc4ccc(F)cc4)c3C2=O)CC1,-6,30,37,19,42*,30
COc1ccc(-c2n[nH]c(C)c2-c2ccc(Cl)cc2)c(O)c1,2,36,30,-17,-1,nt

# Bioassay records as filed in PubChem.
